# Assay results: PubChem BioAssay (Tox21)
# Results filed as inconclusive are left out. Calls of active or inactive are those of the source. The call rests on the fitted dose curve; in most records, active means well fitted cell-killing curve with a large enough effect in the repeat runs; inconclusive means weak or mixed curves; inactive means no such curve, though single readings can be large or run the other way.
# Test: qHTS assay to identify small molecule agonists of the peroxisome proliferator-activated receptor delta (PPARd) signaling pathway - cell viability counter screen (AID 743211); further: nearly all actives have a fitted effect of over 55% in size
# Conditions: PPARd-bla HEK293H viability, CellTiter-Glo luminescence, 17 h; series mostly up to 62.6 µM; activity change, negative = cytotoxicity: at the top concentration
# Excerpt: U.S. Tox21 Program National Center for Advancing Translational Sciences [NCATS] NIH Chemical Genomics Center [NCGC] U.S. Environmental Protection Agency [EPA] National Institutes of Environmental Health Sciences [NIEHS] National Toxicology Program [NTP] U.S. Food and Drug Administration [FDA] Tox21 Assay Overview: The peroxisome proliferator-activated receptors (PPARs) are lipid-activated transcription factors of the nuclear receptor superfamily with three distinct subtypes namely PPAR alpha, PPAR delta (PPARd) and PPAR gamma. All these subtypes heterodimerizes with Retinoid X receptor (RXR) and have different physiological functions. […] To identify the compounds that activate PPAR-delta signaling, GeneBLAzer PPAR delta UAS-bla HEK293H cell line (Invitrogen, Carlsbad, CA, USA) containing a beta-lactamase reporter gene under the control of an Upstream Activator Sequence (UAS) was used to screen the Tox21 compound library. The cytotoxicity of the Tox21 compound library against the PPARd-bla cell line was tested in parallel by measuring the cell viability using CellTiter-Glo assay (Promega, Madison, WI) in the same wells.
# Tox21 Assay Protocol Summary: PPARd-bla cells were dispensed at 3000 cells/6uL/well in 1536-well black wall/clear bottom plates using a Multidrop Combi (Thermo Fisher Scientific, Waltham, MA) dispenser. After the assay plates were incubated at 37 C and 5% CO2 for 5 h, 23 nL of compounds dissolved in DMSO, positive controls or DMSO only was transferred to the assay plate by a Pintool station (Kalypsys, San Diego, CA). The assay plates were incubated at 37C for 17 h. After 1 uL of LiveBLAzerTM B/G FRET substrate was added using a Bioraptr Flying Reagent Dispenser (FRD) workstation (Beckman Coulter, Indianapolis, IN, USA), the plates were incubated at room temperature for 2 h, and fluorescence intensity was measured by an Envision plate reader (PerkinElmer, Shelton, CT). For cell viability readout that measures cytotoxicity, 3 ul/well of CellTiter-Glo reagent was added into the assay plates using a Bioraptr FRD. After 30 min incubation at room temperature, the luminescence intensity in the plates was measured using a ViewLux plate reader (PerkinElmer).
# On the % scale 0 is the no-effect control and ±100 the full control effect.
SMILES,"activity change, negative = cytotoxicity",Potency
Cc1cccn2c(=O)c(-c3nnn[nH]3)cnc12,8.42% [at 29.1 µM] (inactive),
CC1(C)CO[C@@H](CC(=O)O)CN1,7.33% (inactive),
CC(=O)CC(C)(C)C1CCCCC1,-3.13% (inactive),
C/C=C(\C)C#N,7.3% (inactive),
Nc1cc(=O)[nH]c(N)n1,2.06% (inactive),
CCOC(=O)C(=O)OCC,1.1% (inactive),
OC(CCN1CCCCC1)(c1ccccc1)C1CC2C=CC1C2 (stereo not given),0.908% (inactive),
COc1ccc2c(c1)c(CC(=O)OCC(=O)O)c(C)n2C(=O)c1ccc(Cl)cc1,-1.23% (inactive),
COc1ccccc1OCC(O)CN1CCN(CC(=O)Nc2c(C)cccc2C)CC1 (stereo not given),-3.05% (inactive),
O=c1cc(CO)occ1O,9.2% (inactive),
CCc1cccc2c(CCO)c[nH]c12,3.05% (inactive),
Cc1ccc(=O)n(-c2ccccc2)c1,6.58% (inactive),
O=C(O)CCCc1ccccc1,0.692% (inactive),
CCN(Cc1ccncc1)C(=O)C(CO)c1ccccc1 (stereo not given),3.03% (inactive),
CC(=O)Nc1ccc(S(N)(=O)=O)cc1,12.1% (inactive),
CN1CCN(c2cc3c(cc2F)c(=O)c(C(=O)O)cn3-c2ccc(F)cc2)CC1,4.06% (inactive),
CCOC(=O)c1c(C)n(C)c2ccc(O)cc12,-0.386% (inactive),
CCCCCCCCS(=O)(=O)Cl,-0.856% [at 81.1 µM] (inactive),
NC(=O)c1cn(Cc2c(F)cccc2F)nn1,8.23% (inactive),
CCCCC/C=C\CCC=O,5.4% (inactive),

SMILES,"activity change, negative = cytotoxicity",Potency
CC/C=C\CC/C=C/C(OCC)OCC,-5.38% (inactive),
O=C1NC(=O)[C@@]2(CCOc3ccc(F)cc32)N1,5.39% (inactive),
CCCCNC(=O)NCCCC,6.05% (inactive),
CC(=O)OCC(=O)[C@@]1(O)CCC2C3CCC4=CC(=O)CC[C@]4(C)C3[C@@H](O)C[C@@]21C (stereo not given in full),3.16% (inactive),
OC1CCCCC1c1ccccc1 (stereo not given),-10.5% (inactive),
CC(C)c1cc2c(cc1S(=O)(=O)O)[C@@]1(C)CCC[C@@](C)(C(=O)O)[C@@H]1CC2,-0.359% (inactive),
O=C(CCCN1CCN(c2ccccn2)CC1)c1ccc(F)cc1,-1.97% (inactive),
CCCc1cc(C(N)=S)ccn1,0.516% (inactive),
CCc1ccc(O)c(OC)c1,10.6% (inactive),
CCN(CC)CCNC(=O)c1cc(S(C)(=O)=O)ccc1OC,-2.55% (inactive),
N=c1nc(N2CCCCC2)cc(N)n1O,1.71% (inactive),
C=CCS(=O)(=O)O,3.06% (inactive),
Nc1c2c(nc3ccccc13)CCCC2O (stereo not given),1.66% (inactive),
CN(C)CCCSc1ccccc1NC(=O)/C=C/c1ccccc1,-11.2% (inactive),
COC(=O)c1c(Cl)c(Cl)c(C(=O)OC)c(Cl)c1Cl,,inactive
CC(C)OC(=O)c1ccccc1,3.68% [at 81.1 µM] (inactive),
N[C@H](C(=O)O)c1ccc(O)cc1,7.2% [at 29.1 µM] (inactive),
CC1(C)C(O)C(C)(C)C1O (stereo not given),3.85% (inactive),
Nc1ccc(S(=O)(=O)Nc2ccnn2-c2ccccc2)cc1,1.28% [at 29.1 µM] (inactive),
CC(C)(CC(=O)O)C(=O)O,-0.87% (inactive),
